Experimental data from PubChem BioAssay (Tox21).
Active and inactive are the calls of the source. Calls come from the whole dose curve.

molecular target: Acetylcholinesterase (Homo sapiens) (UniProt P22303); assay: Acetylcholinesterase (AChE) small molecule antagonists: enzyme-based qHTS assay with human liver microsomes (AID 1347399); settings: Potency: qHTS inhibition; outcome: qHTS inhibition; series mostly up to 115 µM; activity change, negative = inhibition: at the top concentration; note: nearly all actives have a fitted effect of over 60% in size
Sequence (P22303 whole entry, looked up): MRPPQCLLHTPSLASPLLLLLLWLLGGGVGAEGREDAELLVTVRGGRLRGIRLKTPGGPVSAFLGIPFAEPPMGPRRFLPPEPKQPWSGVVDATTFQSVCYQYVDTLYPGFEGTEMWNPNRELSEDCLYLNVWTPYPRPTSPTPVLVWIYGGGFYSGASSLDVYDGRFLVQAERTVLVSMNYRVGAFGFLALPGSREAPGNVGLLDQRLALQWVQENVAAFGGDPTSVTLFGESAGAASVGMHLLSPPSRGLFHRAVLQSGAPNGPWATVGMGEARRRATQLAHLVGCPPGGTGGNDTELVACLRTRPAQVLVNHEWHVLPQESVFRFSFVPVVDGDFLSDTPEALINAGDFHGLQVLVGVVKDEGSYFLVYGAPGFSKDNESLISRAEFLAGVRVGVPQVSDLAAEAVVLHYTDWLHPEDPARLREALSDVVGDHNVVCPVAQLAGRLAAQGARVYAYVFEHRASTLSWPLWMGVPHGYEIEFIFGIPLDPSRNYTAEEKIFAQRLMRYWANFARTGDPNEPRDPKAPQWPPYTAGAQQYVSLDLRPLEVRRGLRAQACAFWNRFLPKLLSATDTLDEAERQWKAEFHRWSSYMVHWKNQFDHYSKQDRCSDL
In short: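 Recombinant human AChE (50 mU/mL in the enzyme mix) and human liver microsomes (0.25 mg/mL final) were preincubated with compound and NADPH (0.25 mg/mL final) for 30 min at 37 C. Acetylthiocholine/DTNB was then added; thiocholine was read colorimetrically after 10 min at room temperature.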
% is set by controls: 0 for no effect and ±100 for the full control effect.

Structure (SMILES)	activity change, negative = inhibition	Potency
CC(=O)NCCCCCC(=O)O	-0.753% [at 53 µM] (inactive)	–
CCOC(=O)NNc1nncc2ccccc12	–	inactive
CC(C)(C)CC(C)(C)N	-0.323% (inactive)	–
c1ccc2scnc2c1	–	inactive
CCCCOc1cc(C(=O)NCCN(CC)CC)c2ccccc2n1	-0.116% [at 53 µM] (inactive)	–
Clc1ccc2c(c1)Nc1ccccc1S2	0.666% [at 53 µM] (inactive)	–
O=c1c(-c2ccc(O)cc2)coc2cc(O)ccc12	–	inactive
O=C1CCC(C2CCCCC2)CC1	0.179% (inactive)	–
CC(C)(C)c1cc(CCC(=O)OCC(COC(=O)CCc2cc(C(C)(C)C)c(O)c(C(C)(C)C)c2)(COC(=O)CCc2cc(C(C)(C)C)c(O)c(C(C)(C)C)c2)COC(=O)CCc2cc(C(C)(C)C)c(O)c(C(C)(C)C)c2)cc(C(C)(C)C)c1O	0.382% [at 53 µM] (inactive)	–
C=C1[C@H]2CC[C@@H]3[C@H]2C(C)(C)CCC[C@]13C	-0.15% (inactive)	–
CC(C)(CO)C(O)C(=O)NCCCO (stereo not given)	-0.149% (inactive)	–
CCOC(=O)c1ccc(C)cc1	-0.429% (inactive)	–
C[C@]12C=CC(=O)C=C1[C@@H](F)C[C@@H]1[C@@H]2[C@@H](O)C[C@@]2(C)[C@H]1CC[C@]2(O)C(=O)CO	0.0023% [at 53 µM] (inactive)	–
COc1cccc(OC)c1O	-9.04% (inactive)	–
C=C(C)C(=O)OCCOc1ccccc1	-4.07% (inactive)	–
Nc1nc2ccc(OC(F)(F)F)cc2s1	3.86% [at 53 µM] (inactive)	–
C/C=C(/C(=C/C)c1ccc(O)cc1)c1ccc(O)cc1	-0.778% [at 53 µM] (inactive)	–
Cc1ccsc1C(=CCCN1CCC[C@@H](C(=O)O)C1)c1sccc1C	0.883% [at 53 µM] (inactive)	–
CCN(C=O)CC	1.35% (inactive)	–
CC1=C(CC(=O)O)c2cc(F)ccc2/C1=C\c1ccc(S(C)=O)cc1 (stereo not given)	–	inactive

Structure (SMILES)	activity change, negative = inhibition	Potency
O=C(O)CCCCCCC(=O)O	-2.37% (inactive)	–
O=C(O)Cc1cccc2ccccc12	–	inactive
Cc1cc(C2(c3cc(C)c(O)cc3C)OS(=O)(=O)c3ccccc32)c(C)cc1O	–	inactive
CCOC(=O)Cn1c(=O)sc2cccc(Cl)c21	-2.37% (inactive)	–
O=C(O)c1ccc(Cl)c(Cl)c1	0% (inactive)	–
C=Cc1c(C)c2cc3[nH]c(cc4nc(cc5nc(cc1[nH]2)C(C)=C5CCC(=O)O)C(CCC(=O)O)=C4C)c(C)c3C=C	21.8% [at 53 µM] (inactive)	–
CCOc1ccc(NC(=O)CC(C)O)cc1 (stereo not given)	–	inactive
CCCCOCC(C)O (stereo not given)	3.32% (inactive)	–
Cc1c(C(=O)c2c[nH]n(C)c2=O)ccc(S(C)(=O)=O)c1C1=NOCC1	-0.237% [at 53 µM] (inactive)	–
CCCCCCCCCCCCCCCCC	2.22% (inactive)	–
CC1(C)S[C@@H]2[C@H](NC(=O)C(C(=O)O)c3ccccc3)C(=O)N2[C@H]1C(=O)O (stereo not given in full)	0% [at 53 µM] (inactive)	–
Cn1ccnc1	-0.297% (inactive)	–
CCOCCn1c(C2CCN(CCc3ccc(C(C)(C)C(=O)O)cc3)CC2)nc2ccccc21	-0.249% [at 53 µM] (inactive)	–
Cc1cc2nc(N)sc2cc1C	-2.01% (inactive)	–
NC(N)=NCCN1CCCCCCC1	-0.084% [at 0.435 µM] (inactive)	–
CC1=C(Br)C(=O)C(Br)=C/C1=C(/c1ccccc1S(=O)(=O)O)c1cc(Br)c(O)c(Br)c1C	2.64% [at 53 µM] (inactive)	–
O=C(NCC1CN(c2ccc(N3CCOCC3=O)cc2)C(=O)O1)c1ccc(Cl)s1 (stereo not given)	1.02% [at 53 µM] (inactive)	–
CC(C)(Oc1ccc(Cl)cc1)C(=O)OCCCOC(=O)C(C)(C)Oc1ccc(Cl)cc1	0.168% [at 53 µM] (inactive)	–
CN(C)C(=O)Nc1ccc(Cl)c(Cl)c1	–	inactive
CCCCCCCCCCCCN1CCCC1=O	-1.17% (inactive)	–
